S16 viability: Cell viability qHTS assay in S16 Pmp22-F2sN cells; S16 Pmp22-F2sN Schwann cells viability, CellTiter-Glo, 24 h; Potency, µM (highest dose often 57.5 µM), inactives show top-dose activity change, negative = cytotoxicity, actives largely listed as cytotoxic; hit rate 0.48% among 43,000; note: potency is the fitted concentration of half-maximal effect; % is set by controls: 0 for no effect and ±100 for the full control effect; nearly all actives have a fitted effect of over 65% in size
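Rat S16 Schwann reporter line, 24 h treatment with library compounds delivered at 23 nL per well. Cell viability by CellTiter-Glo luminescence.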
PMP22 txn prim: Cell-based coincidence reporter assay to measure PMP22 gene transcription in S16 Pmp22-F2sN cells - Primary screen; S16 Pmp22-F2sN Schwann cells (luciferase reporters placed in the Pmp22 gene), FLuc/NLuc coincidence luminescence, 24 h; hit rate 2% among 43,000; Potency, µM (titrated, usually from 57.5 µM), for inactives: at the highest dose activity change, negative = inhibition, most hits filed as inhibitors; AID 1508649, 2021; active = clear falling dose curves in both reporters; inconclusive = both reporters move, but less clearly or upward; inactive = either reporter flat; the % is the NLuc reporter signal; note: potency is the fitted concentration of half-maximal effect; % is set by controls: 0 for no effect and ±100 for the full control effect
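Rat S16 Pmp22-F2sN cells, 500-1,000/well in phenol red-free DMEM + 10% FBS, compound-treated 24 h (37C, 5% CO2). Luminescence: FLuc read, Stop&Glo added, NLuc read.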
p53null 32C tox: qHTS Screen for Compounds that Selectively Target Cancer Cells with p53 Mutations: Cytotoxicity of p53 Null Cells at the Permissive Temperature. H1299-neo p53 null cells, ATP luminescence, 24 h, 32C. Potency, µM (doses to about 46.1 µM), without a hit: at the highest dose activity change, negative = cytotoxicity, actives largely listed as cytotoxic. hit rate 0.62% among 55,000. AID 903, 2007;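 note: potency is the fitted concentration of half-maximal effect; 0% = DMSO only and -100% = full killing by 100 µM tamoxifen; nearly all actives have a fitted effect of over 55% in size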
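Overnight 37C seeding (600 cells/well) of H1299-neo preceded a 24 hr, 32C exposure to compounds up to 46 uM. ATP levels, read by luminescence after 20 min at RT, indicated surviving cells.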
p53null 39C tox: qHTS Screen for Compounds that Selectively Target Cancer Cells with p53 Mutations: Cytotoxicity of p53 Null Cells at the Nonpermissive Temperature | H1299 p53-null (neo) cells, 39C, ATPlite viability, 24 h | Potency, µM (series often up to 46.1 µM), inactives show at the top dose activity, negative = cell killing, hits mostly cytotoxic | hit rate 0.97% among 55,000;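 note: potency is the fitted concentration of half-maximal effect; 0% = DMSO only and -100% = full killing by 100 µM tamoxifen; nearly all actives have a fitted effect of over 50% in size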
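Temperature-shift cytotoxicity format: compound titrations on p53-null or A138V-expressing H1299 cells held 24 hr at 39C, cell ATP then measured, AC50 from Hill model.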
mTORC1 inh: Acumen qHTS Assay for Inhibitors of the mTORC1 Signaling Pathway in MEF (Tsc2-/-, p53-/-) Cells: Sytravon | Tsc2-/- p53-/- MEF, phospho-rpS6 immunofluorescence/PI, 24 h | Potency, µM (doses to about 38.3 µM), for inactives: at the highest dose activity change, negative = inhibition, usual class: inhibitors | hit rate 0.78% among 44,000 | AID 493208, 2011;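 note: potency is the fitted concentration of half-maximal effect; plate controls were DMSO for no effect and rapamycin for full effect; nearly all actives have a fitted effect of over 50% in size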
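Plate MEFs (Tsc2-/-, p53-/-, empty vector) in DMEM/10% FBS; after 24 h add compound, incubate 24 h at 37 degree Celsius; fix in PFA/TX-100, block, stain phospho-rpS6 and 10 uM PI; scan at 488 nm; report % positive cells.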
NLuc sat counter: Biochemical NLuc saturation counterscreen for small molecule modulators of PMP22 gene expression - Nano-Glo assay | shares compounds with PMP22 txn prim | Secreted NLuc enzyme (filtered S16 cell medium), Nano-Glo luminescence | Potency, µM (top dose mostly 57.5 µM), inactives show at the highest dose activity change, negative = inhibition, usual class: inhibitors | hit rate 4% among 690 | AID 1508638, 2021; note: potency is the fitted concentration of half-maximal effect; % is set by controls: 0 for no effect and ±100 for the full control effect
NLuc Km counter: Biochemical coelenterazine-based NLuc counterscreen for small molecule modulators of PMP22 gene expression - Km assay; secreted NLuc enzyme, coelenterazine luminescence, Km conditions; shares compounds with PMP22 txn prim; hit rate 5% among 690; Potency, µM (series often up to 57.5 µM), for inactives: at the top dose activity change, negative = inhibition, actives largely listed as inhibitors; note: potency is the fitted concentration of half-maximal effect; % is set by controls: 0 for no effect and ±100 for the full control effect
FLuc counter: Biochemical FLuc counterscreen for small molecule modulators of PMP22 gene expression | purified P. pyralis FLuc, luminescence, 10 min | 690 tested, under 10 active | AID 1508640, 2021 | shares compounds with PMP22 txn prim | Potency, µM (series often up to 57.5 µM), for inactives: at the highest dose activity, negative = inhibition, actives largely listed as inhibitors; note: % of control where 0% means no effect
Target sequence (P08659 whole entry, looked up): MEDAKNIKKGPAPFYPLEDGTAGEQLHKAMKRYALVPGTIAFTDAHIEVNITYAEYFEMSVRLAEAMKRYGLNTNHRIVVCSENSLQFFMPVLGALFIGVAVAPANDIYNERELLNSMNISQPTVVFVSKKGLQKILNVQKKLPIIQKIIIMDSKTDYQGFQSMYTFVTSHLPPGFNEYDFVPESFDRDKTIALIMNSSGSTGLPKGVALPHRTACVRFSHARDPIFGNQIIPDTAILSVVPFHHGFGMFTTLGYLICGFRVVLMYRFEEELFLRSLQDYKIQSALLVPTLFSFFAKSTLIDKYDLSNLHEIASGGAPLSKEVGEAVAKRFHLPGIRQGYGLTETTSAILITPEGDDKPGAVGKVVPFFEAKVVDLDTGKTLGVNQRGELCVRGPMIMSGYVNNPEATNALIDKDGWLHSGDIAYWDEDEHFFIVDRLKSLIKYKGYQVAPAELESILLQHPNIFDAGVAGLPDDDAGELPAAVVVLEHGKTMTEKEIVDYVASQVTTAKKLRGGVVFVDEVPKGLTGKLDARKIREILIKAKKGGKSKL
S16 viab conf: Cell viability qHTS assay in S16 Pmp22-F2sN cells - Confirmatory screen; S16 Schwann cells viability, CellTiter-Glo ATP luminescence, 24 h; Potency, µM (highest dose often 57.5 µM), for the others: at the top dose activity change, negative = viability loss, hits mostly cytotoxic; AID 1508641, 2021; hit rate 7% among 690; shares compounds with PMP22 txn prim; note: potency is the fitted concentration of half-maximal effect; % is set by controls: 0 for no effect and ±100 for the full control effect
PMP22 txn conf: Cell-based coincidence reporter assay to measure PMP22 gene transcription in S16 Pmp22-F2sN cells - Confirmatory screen. shares compounds with PMP22 txn prim. S16 Schwann cells Pmp22-F2sN, dual luciferase, 24 h. Potency, µM (highest dose often 57.5 µM), without a hit: top-dose activity change, negative = inhibition, hits mostly inhibitors. hit rate 22% among 690. AID 1508646, 2021; active = clear falling dose curves in both reporters; inconclusive = both reporters move, but less clearly or upward; inactive = either reporter flat; the % is the FLuc reporter signal; note: potency is the fitted concentration of half-maximal effect
Starred values were filed as active, the others as inactive; u = inconclusive; x = no result given. Only some compounds are listed: those with a hit (about 3.2% of all), similar ones and a draw of the others. Unless noted, calls come from the whole dose curve; as a rule, active = well fitted curve in the direction sought with a large enough effect; inconclusive = small, poorly fitted or top-dose-only effect, or another doubt; inactive = no such curve, though single readings can be large; an effect the other way counts as inactive or inconclusive.

SMILES	S16 viability	PMP22 txn prim	p53null 32C tox	p53null 39C tox	mTORC1 inh	NLuc sat counter	NLuc Km counter	FLuc counter	S16 viab conf	PMP22 txn conf
CCOc1ccccc1NC(=O)C(=O)NCCc1sc(-c2cccc(F)c2)nc1C	21.7%	u	-2.2%	-5.5%	2.4%	-14.6%	-1.0%	-1.3%	6.9%	u
COc1cccc(CNC(=O)Cn2c(=O)cc(C)c3c(C)nn(C)c32)c1OC	u	u	0.3%	-15.0%	2.7%	x	x	x	x	x
CCc1ccc2nc(N3CCN(C(=O)C4CC4)CC3)sc2c1	-1.1%	-9.5%	-20.2%	19.6%	-13.2%	x	x	x	x	x
O=C(CNC(=O)c1ccccc1Cl)OCc1cc(=O)n2nc(C3CC3)sc2n1	4.9%	12.7%	-4.2%	-20.6%	-0.2%	x	x	x	x	x
CN(C)CCNC(=O)c1ccc(Cn2c(SCc3ccc(F)cc3)nc3cccnc32)cc1	-18.0%	10.4%	-10.8%	-10.0%	-5.5%	x	x	x	x	x
CCN(c1ccccc1)S(=O)(=O)c1cc(Br)cc2c1N(C(=O)C1CC1)CC2	4.3%	u	4.9%	14.3%	-15.4%	x	x	x	x	x
Cc1ccc(NC(=O)C2CCCN(S(=O)(=O)c3ccc4c(c3)CCCC(=O)N4)C2)cc1Cl (stereo unspecified)	-0.4%	u	32.7%	-1.3%	u	x	x	x	x	x
N=c1n(CCN2CCCCC2)c2ccccc2n1CC(O)COc1ccc(Cl)cc1Cl (stereo unspecified)	u	11.9µM*	17.8µM*	12.6µM*	3.69µM*	-17.5%	-0.2%	-21.0%	30.6µM*	u
